One assay has as its system TAB113. The assay can be described thus: qHTS profiling for inhibitors of Plasmodium falciparum proliferation (AID 504749). Note: potency is the fitted concentration of half-maximal effect. The conditions noted are these: P. falciparum in erythrocytes, SYBR Green DNA, 72 h; series mostly up to 28.7 µM. In a few lines:
(§1)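 Readout was DNA-dye fluorescence from lysed cultures, ex 485/em 535 nm. Parasitized red cells had grown 72 h with compound; data scaled between 0.29 uM artemisinin and DMSO wells and corrected using vehicle-only plates.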
For orientation: In qHTS, concentration-response curves come from the screen itself.

A further assay concerns TAB165. Described as above. To be noted: P. falciparum in erythrocytes, SYBR Green DNA, 72 h; series mostly up to 28.7 µM. The method in brief: as §1
The next assay concerns W2. Described as above. The conditions noted are these: P. falciparum in erythrocytes, SYBR Green DNA, 72 h; series mostly up to 28.7 µM. The method in brief:
as §1

In another assay the test system is CRL-7250. The assay can be described thus: Cytotoxic Profiling of Annotated Libraries Using Quantitative High-Throughput Screening (AID 1296008). For max response: % is set by controls: 0 for no effect and ±100 for the full control effect. Note: potency is the fitted concentration of half-maximal effect. To be noted: Five cell lines viability, CellTiter-Glo ATP luminescence, 48-72 h; max response: stronger effect = lower value. The method in brief:
(§2)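 Cells exposed to compounds for 48 or 72 hr at 37 degrees Celsius. Viability read as ATP-coupled luminescence with CellTiter-Glo after 10 min at room temperature.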

The test system of another assay is HEK293. The description is as above. To be noted: Five cell lines viability, CellTiter-Glo ATP luminescence, 48-72 h; max response: stronger effect = lower value. In a few lines:
as §2

Assay [1] deals with HaCat. The assay is described as above. To be noted: Five cell lines viability, CellTiter-Glo ATP luminescence, 48-72 h; max response: stronger effect = lower value. In a few lines: as §2
(In general: ATP-based viability assays read luminescence as a measure of living cells.)

For a further assay, the system named is NIH3T3. The assay is described as above. To be noted: Five cell lines viability, CellTiter-Glo ATP luminescence, 48-72 h; max response: stronger effect = lower value. The method in brief:
as §2

Assay [2] has as its system HACAT. Description: qHTS assay to identify novel small-molecules to repurpose for Merkel cell carcinoma treatment (AID 1296009). To be noted: MCC and control cell lines, CellTiter-Glo viability, 72 h; at 44.8 µM (top of the series) unless noted. In a few lines:
(§3)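 Cells were incubated with compound for 72 hr at 37 degree celsius before CellTiter-Glo addition. Luminescence was normalized with no-cell wells as full cytotoxicity and DMSO as baseline.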

For a further assay, the system named is HEK293T. The assay is described as above. To be noted: MCC and control cell lines, CellTiter-Glo viability, 72 h; at 44.8 µM (top of the series) unless noted. In a few lines: as §3
The next assay deals with KB-3-1. Description: Cytotoxic Profiling of Annotated Libraries Using Quantitative High-Throughput Screening (AID 1296008). For max response: % is set by controls: 0 for no effect and ±100 for the full control effect. Note: potency is the fitted concentration of half-maximal effect. To be noted: Five cell lines viability, CellTiter-Glo ATP luminescence, 48-72 h; max response: stronger effect = lower value. The method in brief:
as §2

Records with an inconclusive call do not appear. A number with no mark means an inactive call. Active and inactive are the calls of the source. Calls come from the whole dose curve; as a rule, active = well fitted inhibition curve with a large enough effect; inconclusive = small, poorly fitted or top-dose-only effect; inactive = flat fitted curve, though single readings scatter.
Note: nearly all actives have a fitted effect of over 60% in size.

With `CC(=O)[C@]1(O)Cc2c(O)c3c(c(O)c2[C@@H](O[C@H]2C[C@H](N)[C@H](O)[C@H](C)O2)C1)C(=O)c1ccccc1C3=O`, the Potency in the assay with TAB113 was 4.47 µM (active); with TAB165, 3.16 µM (active); in the assay with W2 it was 1.69 µM (active); in the assay on CRL-7250 it was 0.237 µM (active); in the assay on HEK293 it was 0.0335 µM (active); in the assay with HaCat [1], 0.0596 µM (active). Besides, the Potency in the assay on NIH3T3 is 0.0841 µM (active).

As to `FC(F)(F)c1ccccc1-n1ccnc1`, the Potency result in the assay with TAB113, in the assay with TAB165 and in the assay on W2 was “inactive” throughout. Besides, the compound was classed as inactive with CRL-7250, in the assay on HaCat [1] and with HACAT [2]. The max response in the assay with HEK293 was -1.59%; in the assay with NIH3T3, -5.68%.

For `CCN1CCC[C@H]1CNC(=O)c1c(O)c(Cl)cc(Cl)c1OC`, the Potency entry in the assay with TAB113, in the assay with TAB165 and with W2 was “inactive” each time. The result with CRL-7250, in the assay on HEK293, in the assay on HaCat [1], with HACAT [2] and in the assay with HEK293T was inactive. For the same compound, in the assay on NIH3T3, the max response is 1.49%.

As to `O=C(O)CCCCCCCC(=O)O`, the Potency entry in the assay with TAB113, with TAB165 and in the assay on W2 was “inactive” in each case. For the same compound, the values for the max response with CRL-7250, in the assay on HEK293 and in the assay with HaCat [1] were -17.5%, 3% and 2.4%, respectively. The outcome in the assay with NIH3T3 was inactive.

`COC(=O)[C@@H](N)Cc1ccc(O)c(O)c1`: the Potency entry in the assay on TAB165 was “inactive”. Further, the max response in the assay on CRL-7250 was 0.35%; in the assay with HEK293, -4.7%; in the assay on HaCat [1], 3.62%; in the assay with KB-3-1, -3.59%; in the assay with NIH3T3 it was -6.82%.

Consider `C(=C\c1ccccc1)/CN1CCN(C(c2ccccc2)c2ccccc2)CC1`, for which the compound was classed as inactive with CRL-7250. Besides, the Potency in the assay with HEK293 was 15 µM (active). In addition, the max response in the assay with HaCat [1] and with NIH3T3 was -6.19% throughout.

For the compound `CCN(CC)CCNC(=O)c1cc(S(C)(=O)=O)ccc1OC`, the Potency result with TAB113 and with TAB165 was “inactive” in each case. The max response with CRL-7250 is 1.79%; with HEK293 it was -8.18%; in the assay on HaCat [1], -0.825%; in the assay on NIH3T3, -1.98%.

Regarding `Nc1ncn([C@@H]2O[C@H](CO)[C@@H](O)[C@H]2O)c(=O)n1`, the Potency entry with TAB113, in the assay with TAB165 and in the assay with W2 was “inactive” each time. The Potency is 7.5 µM (active) in the assay with CRL-7250 and 3.35 µM (active) in the assay on HEK293. Besides, the max response in the assay on HaCat [1] was -18.5%; with NIH3T3, -10.9%.

For the compound `CN(C)C/C=C(/c1ccc(Br)cc1)c1cccnc1`, in the assay with TAB113, the Potency result is “inactive”. Also, in the assay on W2, the Potency is 8.49 µM (active). For the same compound, the result in the assay with CRL-7250, in the assay on HaCat [1], in the assay on NIH3T3 and in the assay on HACAT [2] was inactive. For the same compound, in the assay on HEK293, the max response was -10.5%.

Consider `O=C(O)CN(CCOCCOCCN(CC(=O)O)CC(=O)O)CC(=O)O`, for which the Potency result with TAB113, in the assay on TAB165 and in the assay on W2 was “inactive” in each case. Further, the result with CRL-7250 was inactive. For the same compound, the max response in the assay with HEK293 was 0.265%; in the assay with HaCat [1], 4.17%; with KB-3-1, 5.76%; in the assay with NIH3T3 it was -0.882%.

As for `CC(C)NNC(=O)c1ccncc1`, the Potency entry in the assay with TAB113, with TAB165 and with W2 was “inactive” throughout. Moreover, the max response with CRL-7250 was -3.48%; in the assay on HEK293, -10.4%. Further, the call with HaCat [1], in the assay on NIH3T3 and in the assay with HACAT [2] was inactive.

Take `C[C@@H](O)[C@H]1C(=O)N2C(C(=O)O)=C(SCCN=CN)C[C@H]12`: the max response is -15.5% in the assay with CRL-7250, -4.83% in the assay on HEK293, -8.98% with KB-3-1 and -19.7% with NIH3T3.

For the compound `CCN(CC)CCNC(=O)c1ccc(NC(C)=O)cc1`, the Potency result with TAB113, in the assay on TAB165 and with W2 was “inactive” throughout. The compound was called inactive with CRL-7250. Besides, the figures for the max response in the assay on HEK293, in the assay on HaCat [1] and in the assay with NIH3T3 were 3.23%, 0.497% and -3.76%, respectively.

Turning to `NC(=O)N1c2ccccc2C=Cc2ccccc21`, the Potency entry in the assay with TAB113, in the assay on TAB165 and with W2 was “inactive” throughout. Moreover, the outcome in the assay on CRL-7250 was inactive. Moreover, the max response in the assay on HEK293 is 2.7%; with HaCat [1], -8.83%; in the assay on NIH3T3, 2.27%.

In the case of `CNC1(C)C2CCC(C2)C1(C)C` (stereo unspecified), the Potency entry in the assay on TAB113 and in the assay on TAB165 was “inactive” throughout. Further, the max response in the assay on CRL-7250 is -2.13%; in the assay with HEK293, -9.06%. Besides, the call in the assay on HaCat [1], in the assay with NIH3T3 and in the assay on HACAT [2] was inactive.

With `COc1cc(Cc2cnc(N)nc2N)cc(OC)c1OC`, the call in the assay on CRL-7250, with HEK293, in the assay on HaCat [1], in the assay on HACAT [2] and in the assay on HEK293T was inactive. Besides, the max response in the assay on NIH3T3 is -0.336%.

As to `CC(=O)OC(C)C[N+](C)(C)C` (stereo unspecified), the max response in the assay with CRL-7250 was 1.65%; in the assay with HEK293, 3.97%; in the assay on NIH3T3, 2.06%. In addition, the call with HaCat [1] and with HACAT [2] was inactive.

As to `O=C(O)CP(=O)(O)O`, the Potency entry with TAB113 and in the assay on TAB165 was “inactive” throughout. Besides, the max response in the assay with CRL-7250 is -7.2%; with KB-3-1, 0.355%. Further, the compound was classed as inactive in the assay with HEK293, with NIH3T3 and with HEK293T.

For `CCN(CC)CC(=O)Nc1c(C)cccc1C`, the Potency entry in the assay with TAB113, with TAB165 and in the assay on W2 was “inactive” each time. Further, the max response in the assay on CRL-7250 is -12.2%; in the assay with HEK293 it was -14.5%; in the assay with HaCat [1] it was -2.67%; in the assay with KB-3-1 it was -0.324%. Further, the compound was called inactive in the assay on NIH3T3.

Turning to `CCn1cc(C(=O)O)c(=O)c2cc3c(cc21)OCO3`, the Potency entry in the assay with TAB113, with TAB165 and in the assay on W2 was “inactive” throughout. The max response was -16.9% in the assay on CRL-7250; -14.3% with HEK293; -9.91% in the assay on HaCat [1]; -12.7% in the assay on KB-3-1; -23.3% in the assay with NIH3T3.

Consider `CN1C[C@H](C(=O)N[C@]2(C)O[C@@]3(O)[C@@H]4CCCN4C(=O)[C@H](Cc4ccccc4)N3C2=O)C[C@@H]2c3cccc4[nH]cc(c34)C[C@H]21`, for which the Potency is 1.51 µM (active) in the assay on W2 and 10.6 µM (active) with HEK293. For the same compound, in the assay on CRL-7250, the result was inactive. In the assay with HaCat [1], the max response is -5.88%.

For `O=C(O)CN(CCN(CC(=O)O)CC(=O)O)CCN(CC(=O)O)CC(=O)O`, the Potency result with TAB113, in the assay on TAB165 and in the assay on W2 was “inactive” throughout. The max response with CRL-7250 is -4.18%; in the assay on HaCat [1], -15.5%; in the assay on KB-3-1, 28.9%. For the same compound, the outcome in the assay on HEK293 was inactive. In addition, the outcome in the assay with HEK293T is “inactive [at 17.4 µM]”.

On to `Cc1ccc(S(=O)(=O)NC(=O)NN2CCCCCC2)cc1`, for which the Potency result in the assay on TAB113, in the assay on TAB165 and in the assay on W2 was “inactive” throughout. In addition, the compound was called inactive in the assay with CRL-7250. For the same compound, the max response with HEK293 is -0.0062%; in the assay with HaCat [1], 3.13%; in the assay with KB-3-1, 3.88%; in the assay with NIH3T3 it was 0.771%.
